From PubChem BioAssay AID1159580 (chemical genetic matrix, 2015)
In all, about 5,500 compounds went through this assay and about 2,000 (36%) were called active. About 18% were inconclusive and are not listed. Rule as the data show it: active = normalized growth mostly below about 0.91 (no sharp cut-off); inconclusive = no clear call, values can overlap the other calls; inactive = mostly above about 0.92. Some of the results follow.

Assay: chemical genetic growth profiling, strain panel (AID 1159580);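 also: tested at 20 µM; growth read once vehicle control cultures reached saturation at 30 °C; 1 = growth at the plate median or of vehicle wells; lower values mean less growth of the strain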
Settings: growth OD
[1] = S. cerevisiae deletion strains, locus YDL101C, strain DUN1, stronger effect = lower value
[2] = S. cerevisiae deletion strains, locus YHR030C, strain SLT2, stronger effect = lower value
[3] = S. cerevisiae deletion strains, locus YAR019C, strain CDC15, stronger effect = lower value
[4] = S. cerevisiae deletion strains, locus YBL105C, strain PKC1, stronger effect = lower value
[5] = S. cerevisiae deletion strains, locus YBR135W, strain CKS1, stronger effect = lower value
[6] = S. cerevisiae deletion strains, locus YBR136W, strain MEC1, stronger effect = lower value
[7] = S. cerevisiae deletion strains, locus YBR160W, strain CDC28, stronger effect = lower value
[8] = S. cerevisiae deletion strains, locus YDL017W, strain CDC7, stronger effect = lower value
[9] = S. cerevisiae deletion strains, locus YDL028C, strain MPS1, stronger effect = lower value
[10] = S. cerevisiae deletion strains, locus YDL108W, strain KIN28, stronger effect = lower value
[11] = S. cerevisiae deletion strains, locus YDL132W, strain cdc53, stronger effect = lower value
[12] = S. cerevisiae deletion strains, locus YDL214C, strain PRR2, stronger effect = lower value
[13] = S. cerevisiae deletion strains, locus YDR052C, strain DBF4, stronger effect = lower value
[14] = S. cerevisiae deletion strains, locus YDR054C, strain cdc34, stronger effect = lower value
[15] = S. cerevisiae deletion strains, locus YDR226W, strain ADK1, stronger effect = lower value
[16] = S. cerevisiae deletion strains, locus YDR477W, strain SNF1, stronger effect = lower value
[17] = S. cerevisiae deletion strains, locus YER123W, strain YCK3, stronger effect = lower value
[18] = S. cerevisiae deletion strains, locus YER133W, strain GLC7, stronger effect = lower value
[19] = S. cerevisiae deletion strains, locus YFL009W, strain cdc4, stronger effect = lower value
[20] = S. cerevisiae deletion strains, locus YFL029C, strain CAK1, stronger effect = lower value
[21] = S. cerevisiae deletion strains, locus YFR003C, strain YPI1, stronger effect = lower value
[22] = S. cerevisiae deletion strains, locus YFR019W, strain FAB1, stronger effect = lower value
[23] = S. cerevisiae deletion strains, locus YFR028C, strain CDC14, stronger effect = lower value
[24] = S. cerevisiae deletion strains, locus YGR040W, strain KSS1, stronger effect = lower value
[25] = S. cerevisiae deletion strains, locus YGR052W, strain FMP48, stronger effect = lower value
[26] = S. cerevisiae deletion strains, locus YGR092W, strain DBF2, stronger effect = lower value
[27] = S. cerevisiae deletion strains, locus YHR079C, strain IRE1, stronger effect = lower value
[28] = S. cerevisiae deletion strains, locus YHR082C, strain KSP1, stronger effect = lower value
[29] = S. cerevisiae deletion strains, locus YHR205W, strain SCH9, stronger effect = lower value
[30] = S. cerevisiae deletion strains, locus YIL147C, strain SLN1, stronger effect = lower value
[31] = S. cerevisiae deletion strains, locus YJL095W, strain BCK1, stronger effect = lower value
[32] = S. cerevisiae deletion strains, locus YJL128C, strain PBS2, stronger effect = lower value
[33] = S. cerevisiae deletion strains, locus YJL157C, strain FAR1, stronger effect = lower value
[34] = S. cerevisiae deletion strains, locus YJR016C, strain ILV3, stronger effect = lower value
[35] = S. cerevisiae deletion strains, locus YJR066W, strain TOR1 (second series), stronger effect = lower value
[36] = S. cerevisiae deletion strains, locus YJR066W, strain TOR1, stronger effect = lower value
[37] = S. cerevisiae deletion strains, locus YKL048C, strain ELM1, stronger effect = lower value
[38] = S. cerevisiae deletion strains, locus YKL067W, strain YNK1, stronger effect = lower value
[39] = S. cerevisiae deletion strains, locus YKL101W, strain HSL1, stronger effect = lower value
[40] = S. cerevisiae deletion strains, locus YKL193C, strain SDS22, stronger effect = lower value
[41] = S. cerevisiae deletion strains, locus YKL203C, strain TOR2, stronger effect = lower value
[42] = S. cerevisiae deletion strains, locus YLR113W, strain HOG1, stronger effect = lower value
[43] = S. cerevisiae deletion strains, locus YLR133W, strain CKI1, stronger effect = lower value
[44] = S. cerevisiae deletion strains, locus YLR403W, strain SFP1, stronger effect = lower value
[45] = S. cerevisiae deletion strains, locus YML070W, strain DAK1, stronger effect = lower value
[46] = S. cerevisiae deletion strains, locus YMR001C, strain CDC5, stronger effect = lower value
[47] = S. cerevisiae deletion strains, locus YMR205C, strain PFK2 (second series), stronger effect = lower value
[48] = S. cerevisiae deletion strains, locus YMR277W, strain FCP1, stronger effect = lower value
[49] = S. cerevisiae deletion strains, locus YNL006W, strain LST8, stronger effect = lower value
[50] = S. cerevisiae deletion strains, locus YNL020C, strain ARK1, stronger effect = lower value
[51] = S. cerevisiae deletion strains, locus YNL161W, strain CBK1, stronger effect = lower value
[52] = S. cerevisiae deletion strains, locus YNL183C, strain NPR1, stronger effect = lower value
[53] = S. cerevisiae deletion strains, locus YNL207W, strain RIO2, stronger effect = lower value
[54] = S. cerevisiae deletion strains, locus YNL222W, strain SSU72, stronger effect = lower value
[55] = S. cerevisiae deletion strains, locus YNL307C, strain MCK1 (second series), stronger effect = lower value
[56] = S. cerevisiae deletion strains, locus YOL078W, strain AVO1, stronger effect = lower value
[57] = S. cerevisiae deletion strains, locus YOL136C, strain PFK27, stronger effect = lower value
[58] = S. cerevisiae deletion strains, locus YOR061W, strain CKA2, stronger effect = lower value
[59] = S. cerevisiae deletion strains, locus YOR119C, strain RIO1, stronger effect = lower value
[60] = S. cerevisiae deletion strains, locus YOR231W, strain MKK1, stronger effect = lower value
[61] = S. cerevisiae deletion strains, locus YOR329C, strain SCD5, stronger effect = lower value
[62] = S. cerevisiae deletion strains, locus YPL031C, strain PHO85, stronger effect = lower value
[63] = S. cerevisiae deletion strains, locus YPL153C, strain RAD53, stronger effect = lower value
[64] = S. cerevisiae deletion strains, locus YPL204W, strain HRR25, stronger effect = lower value
[65] = S. cerevisiae deletion strains, locus YPL209C, strain IPL1, stronger effect = lower value
[66] = S. cerevisiae deletion strains, locus YPL256C, strain CLN2, stronger effect = lower value
[67] = S. cerevisiae deletion strains, locus YPR025C, strain CCL1, stronger effect = lower value
[68] = S. cerevisiae deletion strains, locus YPR106W, strain ISR1, stronger effect = lower value
[69] = S. cerevisiae deletion strains, locus YPR111W, strain DBF20, stronger effect = lower value
[70] = S. cerevisiae deletion strains, strain NNK1, stronger effect = lower value
[71] = S. cerevisiae deletion strains, strain TSCII, stronger effect = lower value

Measured: normalized growth

C/C(=C\C(=O)Nc1ccc(F)cc1)Nc1ccc(F)cc1
inactive: S. cerevisiae deletion strains, locus YAL013W, strain DEP1, stronger effect = lower value 1 | S. cerevisiae deletion strains, locus YBR229C, strain ROT2, stronger effect = lower value 1.01 | S. cerevisiae deletion strains, locus YCL061C, strain MRC1, stronger effect = lower value 1.04 | [1] 1.05 | S. cerevisiae deletion strains, locus YDR150W, strain NUM1, stronger effect = lower value 1.04 | S. cerevisiae deletion strains, locus YEL061C, strain CIN8, stronger effect = lower value 0.973 | S. cerevisiae deletion strains, locus YGR078C, strain PAC10, stronger effect = lower value 1.03 | S. cerevisiae deletion strains, locus YGR229C, strain SMI1, stronger effect = lower value 0.979 | [2] 1.02 | S. cerevisiae deletion strains, locus YHR087W, strain rtc3, stronger effect = lower value 0.971 | S. cerevisiae deletion strains, locus YJR043C, strain POL32, stronger effect = lower value 1.02 | S. cerevisiae deletion strains, locus YJR075W, strain HOC1, stronger effect = lower value 1 | S. cerevisiae deletion strains, locus YKL190W, strain CNB1, stronger effect = lower value 1.01 | S. cerevisiae deletion strains, locus YLR039C, strain RIC1, stronger effect = lower value 1.05 | S. cerevisiae deletion strains, locus YLR058C, strain SHM2 (second series), stronger effect = lower value 0.998 | S. cerevisiae deletion strains, locus YLR085C, strain ARP6, stronger effect = lower value 0.975 | S. cerevisiae deletion strains, locus YLR262C, strain YPT6, stronger effect = lower value 0.989 | S. cerevisiae deletion strains, locus YML094W, strain GIM5, stronger effect = lower value 0.982 | S. cerevisiae deletion strains, locus YMR219W, strain ESC1, stronger effect = lower value 1 | S. cerevisiae deletion strains, locus YMR263W, strain SAP30, stronger effect = lower value 1.01 | S. cerevisiae deletion strains, locus YNL153C, strain GIM3, stronger effect = lower value 1.04 | S. cerevisiae deletion strains, locus YNL298W, strain CLA4 (second series), stronger effect = lower value 1 | S. cerevisiae deletion strains, locus YNL322C, strain KRE1, stronger effect = lower value 1 | S. cerevisiae deletion strains, locus YNR030W, strain Alg12, stronger effect = lower value 1 | S. cerevisiae deletion strains, locus YOL006C, strain TOP1, stronger effect = lower value 1.04 | S. cerevisiae deletion strains, locus YPL055C, strain LGE1, stronger effect = lower value 0.976 | S. cerevisiae deletion strains, locus YPL241C, strain CIN2, stronger effect = lower value 0.999 | S. cerevisiae deletion strains, locus YPR135W, strain CTF4, stronger effect = lower value 1.05 | S. cerevisiae strains, strain wild type, stronger effect = lower value 1

CC(C)(C)c1ccc(N/N=C(\C#N)C(N)=O)cc1
active: [3] 0.111 | [4] 0.0972 | [5] 0.109 | [6] 0.109 | [7] 0.114 | [8] 0.0979 | [9] 0.117 | [1] 0.115 | [10] 0.11 | [11] 0.142 | [12] 0.114 | [13] 0.146 | [14] 0.107 | [15] 0.117 | [16] 0.103 | [17] 0.104 | [18] 0.133 | [19] 0.105 | [20] 0.11 | [21] 0.0948 | [22] 0.103 | [23] 0.108 | [24] 0.108 | [25] 0.145 | [26] 0.101 | [2] 0.189 | [27] 0.214 | [28] 0.225 | [29] 0.000939 | [30] 0.107 | [31] 0.166 | [32] 0.0973 | [33] 0.112 | [34] 0.101 | [35] 0.0973 | [36] 0.207 | [37] 0.134 | [38] 0.118 | [39] 0.103 | [40] 0.109 | [41] 0.112 | [42] 0.212 | [43] 0.0995 | [44] 0.00739 | [45] 0.116 | [46] 0.112 | [47] 0.0978 | [48] 0.105 | [49] 0.0902 | [50] 0.0965 | [51] 0.112 | [52] 0.135 | [53] 0.102 | [54] 0.107 | [55] 0.109 | [56] 0.108 | [57] 0.122 | [58] 0.092 | [59] 0.119 | [60] 0.249 | [61] 0.101 | [62] 0.103 | [63] 0.0998 | [64] 0.108 | [65] 0.0972 | [66] 0.243 | [67] 0.112 | [68] 0.107 | [69] 0.131 | [70] 0.105 | [71] 0.106

N#C/C(=N/Nc1ccccc1)C(=O)c1ccccc1OC(F)(F)F
active: [2] 0.841 | [42] 0.816
inactive: [3] 0.922 | [4] 0.912 | [5] 0.91 | [6] 0.917 | [7] 0.916 | [8] 0.918 | [9] 0.918 | [1] 0.93 | [10] 0.912 | [11] 0.909 | [12] 0.877 | [13] 0.928 | [14] 0.922 | [15] 0.901 | [16] 0.88 | [17] 0.831 | [18] 0.898 | [19] 0.91 | [20] 0.919 | [21] 0.918 | [22] 0.903 | [23] 0.906 | [24] 0.853 | [25] 0.883 | [26] 0.797 | [27] 0.853 | [28] 0.9 | [29] 0.901 | [30] 0.912 | [31] 0.891 | [32] 0.89 | [33] 0.883 | [34] 0.918 | [35] 0.879 | [36] 0.885 | [37] 0.883 | [38] 0.895 | [39] 0.876 | [40] 0.919 | [41] 0.913 | [43] 0.87 | [44] 0.837 | [45] 0.879 | [46] 0.92 | [47] 0.91 | [48] 0.912 | [49] 0.915 | [50] 0.866 | [51] 0.915 | [52] 0.92 | [53] 0.905 | [54] 0.913 | [55] 0.893 | [56] 0.913 | [57] 0.845 | [58] 0.885 | [59] 0.909 | [60] 0.857 | [61] 0.922 | [62] 0.842 | [63] 0.882 | [64] 0.802 | [65] 0.915 | [66] 0.881 | [67] 0.919 | [68] 0.926 | [69] 0.904 | [70] 0.914 | [71] 0.902
